# Laboratory results taken from the supplement of paper PMC10037445.
# Whole data set: some 2,900 compounds, median “NF-kB SEAP reporter activity, fold change vs agonist alone” near 0.99, cut for the highest 2% near 2.6. This is one part of a sample in which the highest values are shown more often than they occur.
# How the values were obtained:
# RAW-Dual [1] = assay: NF-kB SEAP reporter activity, fold change vs agonist alone; cytotoxicity flag (confluency mask): not cytotoxic; higher = enhanced NF-kB activity
# Summary of the method: (§1)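 Library stock was pin-tooled at 50 nL into 384-well plates of RAW-Dual macrophages (50,000 cells/well, DMEM), followed 1 h later by a PRR agonist, and the cells were kept at 37 °C, 5% CO2. Supernatant collected after 20 hours was read for IRF by QuantiLuc luminescence and for NF-κB by QuantiBlue absorbance at 620 nm. Reporter activity is fold change over agonist-alone wells, and a well counted as cytotoxic when its IncuCyte confluency was below 70% of agonist controls in both mask sets.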
# RAW-Dual [2] = assay: NF-kB SEAP reporter activity, fold change vs agonist alone; higher = enhanced NF-kB activity
# Summary of the method: as §1
# RAW-Dual [3] = assay: NF-kB SEAP reporter activity, fold change vs agonist alone; cytotoxicity flag (confluency mask): cytotoxic (confluency <70% of control); higher = enhanced NF-kB activity
# Summary of the method: as §1
# [4] = agonist: ODN 1826 (TLR9) 0.5 ug/mL
# [5] = agonist: Pam2CSK4 (TLR2/6) 0.1 ug/mL
# [6] = agonist: Pam3CSK4 (TLR2/1) 0.1 ug/mL
# [7] = library stock concentration (final ~1000-fold dilution): 10 mM, cytotoxicity flag (confluency mask): not cytotoxic, agonist: MPLA (TLR4) […]
# [8] = library stock concentration (final ~1000-fold dilution): 10 mM, cytotoxicity flag (confluency mask): not cytotoxic, agonist: Imiquimod (TLR7) […]
# [9] = library stock concentration (final ~1000-fold dilution): 2 mM, cytotoxicity flag (confluency mask): not cytotoxic, agonist: Imiquimod (TLR7) […]
# [10] = library stock concentration (final ~1000-fold dilution): 2 mM, cytotoxicity flag (confluency mask): not cytotoxic, agonist: MPLA (TLR4) […]
compound,measurement,setting,value
COC1CC2CCC(C)C(O)(O2)C(=O)C(=O)N2CCCCC2C(=O)OC(C(C)CC2CCC(OCCO)C(OC)C2)CC(=O)C(C)C=C(C)C(O)C(OC)C(=O)C(C)CC(C)C=CC=CC=C1C (centres undefined) (library stock concentration (final ~1000-fold dilution): 10 mM),NF-kB SEAP reporter activity,RAW-Dual [1]; agonist: LPS (TLR4) 0.1 ug/mL,1.83
same,NF-kB SEAP reporter activity,RAW-Dual [1]; [4],1.7
same,NF-kB SEAP reporter activity,RAW-Dual [1]; [5],0.629
same,NF-kB SEAP reporter activity,RAW-Dual [1]; [6],0.915
COC1CC2CCC(C)C(O)(O2)C(=O)C(=O)N2CCCCC2C(=O)OC(C(C)CC2CCC(O)C(OC)C2)CC(=O)C(C)C=C(C)C(O)C(OC)C(=O)C(C)CC(C)C=CC=CC=C1C (centres undefined) (library stock concentration (final ~1000-fold dilution): .1 mM),NF-kB SEAP reporter activity,RAW-Dual [1]; agonist: LPS (TLR4) 0.1 ug/mL,1.2
same,NF-kB SEAP reporter activity,RAW-Dual [1]; [4],1.31
same,NF-kB SEAP reporter activity,RAW-Dual [1]; [5],1.53
same,NF-kB SEAP reporter activity,RAW-Dual [1]; [6],1.44
NS(=O)(=O)c1ccccc1 (library stock concentration (final ~1000-fold dilution): 10 mM),NF-kB SEAP reporter activity,RAW-Dual [1]; agonist: LPS (TLR4) 0.1 ug/mL,1.04
same,NF-kB SEAP reporter activity,RAW-Dual [1]; [4],0.987
same,NF-kB SEAP reporter activity,RAW-Dual [1]; [5],1.07
same,NF-kB SEAP reporter activity,RAW-Dual [1]; [6],0.771
NS(=O)(=O)c1ccccc1,NF-kB SEAP reporter activity,RAW-Dual [2]; [7],1.11
C=CC1CN2CCC1CC2C(O)c1ccnc2ccc(OC)cc12.C=CC1CN2CCC1CC2C(O)c1ccnc2ccc(OC)cc12.O.O.O=S(=O)(O)O (centres undefined) (library stock concentration (final ~1000-fold dilution): 10 mM),NF-kB SEAP reporter activity,RAW-Dual [1]; agonist: LPS (TLR4) 0.1 ug/mL,1.16
same,NF-kB SEAP reporter activity,RAW-Dual [1]; [4],0.531
same,NF-kB SEAP reporter activity,RAW-Dual [1]; [5],1.35
same,NF-kB SEAP reporter activity,RAW-Dual [1]; [6],1.05
C=CC1CN2CCC1CC2C(O)c1ccnc2ccc(OC)cc12.C=CC1CN2CCC1CC2C(O)c1ccnc2ccc(OC)cc12.O.O.O=S(=O)(O)O (centres undefined),NF-kB SEAP reporter activity,RAW-Dual [2]; [8],1.06
same,NF-kB SEAP reporter activity,RAW-Dual [2]; [7],0.931
CN(C)Cc1ccc(S(=O)(=O)n2ccc(/C=C/C(=O)NO)c2)cc1 (library stock concentration (final ~1000-fold dilution): 10 mM),NF-kB SEAP reporter activity,RAW-Dual [1]; agonist: LPS (TLR4) 0.1 ug/mL,4.18
same,NF-kB SEAP reporter activity,RAW-Dual [1]; [4],0.95
same,NF-kB SEAP reporter activity,RAW-Dual [1]; [5],1.03
same,NF-kB SEAP reporter activity,RAW-Dual [1]; [6],0.94
CN(C)Cc1ccc(S(=O)(=O)n2ccc(/C=C/C(=O)NO)c2)cc1,NF-kB SEAP reporter activity,RAW-Dual [2]; [8],1.01
same,NF-kB SEAP reporter activity,RAW-Dual [2]; [7],0.905
CC1(Cn2ccnn2)C(C(=O)O)N2C(=O)CC2S1(=O)=O (centres undefined) (library stock concentration (final ~1000-fold dilution): 10 mM),NF-kB SEAP reporter activity,RAW-Dual [1]; agonist: LPS (TLR4) 0.1 ug/mL,0.971
same,NF-kB SEAP reporter activity,RAW-Dual [1]; [4],1.03
same,NF-kB SEAP reporter activity,RAW-Dual [1]; [5],0.946
same,NF-kB SEAP reporter activity,RAW-Dual [1]; [6],1.06
CC1(Cn2ccnn2)C(C(=O)O)N2C(=O)CC2S1(=O)=O (centres undefined),NF-kB SEAP reporter activity,RAW-Dual [2]; [8],1.06
same,NF-kB SEAP reporter activity,RAW-Dual [2]; [7],0.964
CC(C)Nc1cc(-c2c[nH]c(C(=O)NC(CO)c3cccc(Cl)c3)c2)c(Cl)cn1 (centres undefined),NF-kB SEAP reporter activity,RAW-Dual [2]; [8],0.128
same,NF-kB SEAP reporter activity,RAW-Dual [2]; [7],0.246
CC(C)Nc1cc(-c2c[nH]c(C(=O)NC(CO)c3cccc(Cl)c3)c2)c(Cl)cn1 (centres undefined) (library stock concentration (final ~1000-fold dilution): 10 mM),NF-kB SEAP reporter activity,RAW-Dual [1]; agonist: LPS (TLR4) 0.1 ug/mL,0.201
same,NF-kB SEAP reporter activity,RAW-Dual [1]; [4],0.189
same,NF-kB SEAP reporter activity,RAW-Dual [1]; [5],0.0811
same,NF-kB SEAP reporter activity,RAW-Dual [1]; [6],0.114
CC#Cc1cncc(-c2ccc3c(c2)C2(N=C(C)C(N)=N2)C2(CCC(OC)CC2)C3)c1 (centres undefined) (library stock concentration (final ~1000-fold dilution): 10 mM),NF-kB SEAP reporter activity,RAW-Dual [1]; agonist: LPS (TLR4) 0.1 ug/mL,1.15
same,NF-kB SEAP reporter activity,RAW-Dual [1]; [4],0.723
same,NF-kB SEAP reporter activity,RAW-Dual [1]; [5],0.809
same,NF-kB SEAP reporter activity,RAW-Dual [1]; [6],0.972
CC#Cc1cncc(-c2ccc3c(c2)C2(N=C(C)C(N)=N2)C2(CCC(OC)CC2)C3)c1 (centres undefined),NF-kB SEAP reporter activity,RAW-Dual [2]; [8],1.18
same,NF-kB SEAP reporter activity,RAW-Dual [2]; [7],1.01
COc1cc(N2CCC(N3CCN(C)CC3)CC2)ccc1Nc1ncc(Cl)c(Nc2ccccc2P(C)(C)=O)n1,NF-kB SEAP reporter activity,RAW-Dual [2]; [9],1.15
same,NF-kB SEAP reporter activity,RAW-Dual [2]; [10],1.26
Cc1cc(Nc2ncc(Cl)c(Nc3ccccc3S(=O)(=O)C(C)C)n2)c(OC(C)C)cc1C1CCNCC1,NF-kB SEAP reporter activity,"RAW-Dual [2]; library stock concentration (final ~1000-fold dilution): 10 mM, cytotoxicity flag (confluency mask): cytotoxic (confluency <70% of control), agonist: Imiquimod (TLR7) […]",2.07
same,NF-kB SEAP reporter activity,"RAW-Dual [2]; library stock concentration (final ~1000-fold dilution): 10 mM, cytotoxicity flag (confluency mask): cytotoxic (confluency <70% of control), agonist: MPLA (TLR4) […]",0.569
C=CC(=O)Nc1cccc(Oc2nc(Nc3ccc(N4CCN(C)CC4)cc3OC)ncc2Cl)c1,NF-kB SEAP reporter activity,RAW-Dual [2]; [8],0.931
same,NF-kB SEAP reporter activity,RAW-Dual [2]; [7],0.977
COc1cc(N2CCC(N3CCN(C)CC3)CC2)ccc1Nc1ncc(Cl)c(Nc2ccccc2S(=O)(=O)C(C)C)n1 (library stock concentration (final ~1000-fold dilution): 2 mM),NF-kB SEAP reporter activity,RAW-Dual [1]; agonist: LPS (TLR4) 0.1 ug/mL,1.66
same,NF-kB SEAP reporter activity,RAW-Dual [1]; [4],0.603
same,NF-kB SEAP reporter activity,RAW-Dual [1]; [5],0.757
same,NF-kB SEAP reporter activity,RAW-Dual [1]; [6],1.2
COc1cc(N2CCC(N3CCN(C)CC3)CC2)ccc1Nc1ncnc(Nc2ccccc2S(=O)(=O)C(C)C)n1,NF-kB SEAP reporter activity,RAW-Dual [2]; [8],0.945
same,NF-kB SEAP reporter activity,RAW-Dual [2]; [7],1.14
Cc1cc(Nc2ncc(Cl)c(Nc3ccccc3S(=O)(=O)C(C)C)n2)c(OC(C)C)cc1C1CCNCC1 (library stock concentration (final ~1000-fold dilution): 10 mM),NF-kB SEAP reporter activity,RAW-Dual [3]; agonist: LPS (TLR4) 0.1 ug/mL,0.198
same,NF-kB SEAP reporter activity,RAW-Dual [3]; [4],0.674
same,NF-kB SEAP reporter activity,RAW-Dual [3]; [5],0.845
same,NF-kB SEAP reporter activity,RAW-Dual [3]; [6],0.455
C=CC(=O)Nc1cccc(Oc2nc(Nc3ccc(N4CCN(C)CC4)cc3OC)ncc2Cl)c1 (library stock concentration (final ~1000-fold dilution): 10 mM),NF-kB SEAP reporter activity,RAW-Dual [1]; agonist: LPS (TLR4) 0.1 ug/mL,0.915
same,NF-kB SEAP reporter activity,RAW-Dual [1]; [4],0.863
same,NF-kB SEAP reporter activity,RAW-Dual [1]; [5],0.802
same,NF-kB SEAP reporter activity,RAW-Dual [1]; [6],0.684
COc1cc(N2CCC(N3CCN(C)CC3)CC2)ccc1Nc1ncc(Cl)c(Nc2ccccc2P(C)(C)=O)n1 (library stock concentration (final ~1000-fold dilution): 2 mM),NF-kB SEAP reporter activity,RAW-Dual [1]; agonist: LPS (TLR4) 0.1 ug/mL,2.66
same,NF-kB SEAP reporter activity,RAW-Dual [1]; [4],1.27
same,NF-kB SEAP reporter activity,RAW-Dual [1]; [5],1.28
same,NF-kB SEAP reporter activity,RAW-Dual [1]; [6],1.66
COc1cc(N2CCC(N(C)C)CC2)ccc1Nc1ncc(Cl)c(Nc2ccccc2P(C)(C)=O)n1,NF-kB SEAP reporter activity,RAW-Dual [2]; [8],1.64
same,NF-kB SEAP reporter activity,RAW-Dual [2]; [7],2.05
COc1cc(N2CCC(N(C)C)CC2)ccc1Nc1ncc(Cl)c(Nc2ccccc2P(C)(C)=O)n1 (library stock concentration (final ~1000-fold dilution): 10 mM),NF-kB SEAP reporter activity,RAW-Dual [1]; agonist: LPS (TLR4) 0.1 ug/mL,1.87
same,NF-kB SEAP reporter activity,RAW-Dual [1]; [4],1.64
same,NF-kB SEAP reporter activity,RAW-Dual [1]; [5],1.03
same,NF-kB SEAP reporter activity,RAW-Dual [1]; [6],1.46
COc1cc(N2CCC(N3CCN(C)CC3)CC2)ccc1Nc1ncc(Cl)c(Nc2ccccc2S(=O)(=O)C(C)C)n1,NF-kB SEAP reporter activity,RAW-Dual [2]; [9],1.28
same,NF-kB SEAP reporter activity,RAW-Dual [2]; [10],0.939
COc1cc(N2CCC(N3CCN(C)CC3)CC2)ccc1Nc1ncnc(Nc2ccccc2S(=O)(=O)C(C)C)n1 (library stock concentration (final ~1000-fold dilution): 10 mM),NF-kB SEAP reporter activity,RAW-Dual [1]; agonist: LPS (TLR4) 0.1 ug/mL,5.53
same,NF-kB SEAP reporter activity,RAW-Dual [1]; [4],0.961
same,NF-kB SEAP reporter activity,RAW-Dual [1]; [5],0.718
same,NF-kB SEAP reporter activity,RAW-Dual [1]; [6],1.04
